Inconclusive results are not listed. Activity calls are given as the source filed them. The call rests on the fitted dose curve; in most records, active means well fitted inhibition curve with a large enough effect; inconclusive means small, poorly fitted or top-dose-only effect; inactive means flat fitted curve, though single readings scatter.

Holding throughout (experiment): qHTS profiling for inhibitors of Plasmodium falciparum proliferation (AID 504749); further: nearly all actives have a fitted effect of over 60% in size
Holding throughout (conditions): P. falciparum in erythrocytes, SYBR Green DNA, 72 h; series mostly up to 28.7 µM

The test system of experiment [1] is CP194. The gist of the method: (§1)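 SYBR Green fluorescence (ex 485 nm, em 535 nm) reports parasite DNA after 72 h compound exposure of infected red cells at 0.3% parasitemia, 2.5% hematocrit; signal normalized to 0.29 uM artemisinin and vehicle wells.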
Experiment [2] concerns CP201. The gist of the method: as §1
In experiment [3] the test system is CP203. The gist of the method:
as §1

The subject of experiment [4] is CP211. The gist of the method: as §1
Experiment [5] deals with CP217. The gist of the method:
as §1

In experiment [6] the test system is CP237. The gist of the method: as §1
Experiment [7] deals with CP238. Summed up: as §1
Experiment [8] relates to CP247. The gist of the method: as §1
Experiment [9] relates to CP250. The gist of the method:
as §1

For experiment [10], the system named is CP252. Summed up: as §1
Experiment [11] relates to CP256. Summed up:
as §1

The test system of experiment [12] is CP260. Summed up:
as §1

Experiment [13] deals with CP262. Summed up:
as §1

The subject of experiment [14] is CP265. The gist of the method:
as §1

The subject of experiment [15] is CP266. Summed up:
as §1

Experiment [16] has as its system CP268. Summed up:
as §1

For experiment [17], the system named is CP269. The gist of the method:
as §1

Experiment [18] has as its system CP286. The gist of the method: as §1
In experiment [19] the test system is CP291. Summed up:
as §1

For experiment [20], the system named is CP215. Summed up: as §1
Potency means the concentration at half of the fitted maximal effect.

As for `CCCc1nc(C(C)(C)O)c(C(=O)OCc2oc(=O)oc2C)n1Cc1ccc(-c2ccccc2-c2nn[nH]n2)cc1`, the Potency result in [1], in experiment [2], in experiment [3], in experiment [4], in experiment [5] and in experiment [6] was “inactive” in each case. Moreover, the Potency result in experiment [7], in experiment [8], in experiment [9], in experiment [10], in experiment [11] and in experiment [12] was “inactive” throughout. The Potency entry in experiment [13], in experiment [14], in [15], in [16], in experiment [17] and in [18] was “inactive” in each case. Moreover, the Potency result in experiment [19] was “inactive”.

As to `Nc1ccc(N=Nc2ccccc2)c(N)n1`, the Potency result in experiment [1], in [2], in [3], in experiment [4], in experiment [5] and in experiment [6] was “inactive” throughout. The Potency entry in [7], in experiment [8], in experiment [9], in experiment [10], in experiment [11] and in experiment [12] was “inactive” in each case. The Potency entry in [13], in experiment [14], in [15], in [16], in [17] and in experiment [18] was “inactive” in each case. Moreover, the Potency entry in [19] is “inactive”.

Take `CCN(CC)CCOc1ccc2nc(N(C)C)sc2c1`: the Potency result in experiment [1], in experiment [2], in experiment [3], in [4], in experiment [5] and in experiment [6] was “inactive” each time. Moreover, the Potency entry in experiment [7], in experiment [8], in experiment [9], in experiment [10], in experiment [11] and in experiment [12] was “inactive” throughout. In addition, the Potency result in [14], in [15], in [16], in experiment [17], in [18] and in [19] was “inactive” in each case.

As for `Cc1cc(C(=O)NCCc2ccc(S(=O)(=O)NC(=O)NN3CCCCCC3)cc2)no1`, the Potency entry in experiment [1], in experiment [2], in experiment [3], in experiment [20], in experiment [5] and in experiment [6] was “inactive” each time. Moreover, the Potency result in experiment [7], in experiment [8], in experiment [9], in experiment [10], in experiment [11] and in experiment [12] was “inactive” in each case. Also, the Potency entry in experiment [13], in [14], in experiment [15], in experiment [16], in experiment [17] and in experiment [18] was “inactive” throughout. In addition, the Potency result in experiment [19] is “inactive”.

As for `O=C(O)CC/C=C\CC[C@@H]1[C@@H](N2CCCCC2)[C@@H](O)C[C@@H]1OCc1ccc(-c2ccccc2)cc1`, the Potency entry in [1], in experiment [2], in experiment [3], in experiment [4], in experiment [20] and in experiment [5] was “inactive” throughout. In addition, the Potency result in experiment [7], in experiment [8], in experiment [9], in [10], in experiment [11] and in experiment [12] was “inactive” in each case. In addition, the Potency entry in experiment [13], in [14], in experiment [16], in experiment [17], in experiment [18] and in [19] was “inactive” in each case.

With `CO/N=C(\C(=O)N[C@@H]1C(=O)N2C(C(=O)[O-])=C(C[n+]3cccc4c3CCC4)CS[C@H]12)c1csc(N)n1`, the Potency result in experiment [1], in [2], in experiment [4], in experiment [20], in experiment [5] and in experiment [6] was “inactive” each time. Besides, the Potency result in experiment [7], in [8], in experiment [9], in experiment [10], in experiment [11] and in [13] was “inactive” throughout. Also, the Potency result in experiment [14], in experiment [15], in experiment [17], in [18] and in experiment [19] was “inactive” in each case.

On to `O=P(O)(O)OC[C@H](O)CO`, for which the Potency result in experiment [1], in [2], in experiment [4], in experiment [5], in experiment [6] and in experiment [7] was “inactive” in each case. For the same compound, the Potency result in [8], in experiment [9], in [10], in [11], in experiment [12] and in experiment [13] was “inactive” in each case. The Potency result in experiment [14], in [16], in experiment [17], in [18] and in experiment [19] was “inactive” each time.

As for `OCc1ccccc1`, the Potency entry in experiment [1], in [2], in experiment [4], in experiment [7], in experiment [10] and in [13] was “inactive” throughout. Also, the Potency result in [15] was “inactive”. The Potency in experiment [9] is 10 µM (active); in [11], 12.6 µM (active).

Take `c1ccc2c(c1)Sc1ccccc1N2CCN1CCCC1`: the Potency is 13.5 µM (active) in [1]; 13.5 µM (active) in experiment [2]; 13.5 µM (active) in experiment [4]; 12 µM (active) in [20]; 7.08 µM (active) in experiment [5]; 5.01 µM (active) in experiment [6]. For the same compound, the Potency in experiment [7] is 11.2 µM (active); in experiment [8], 7.08 µM (active); in experiment [9], 11.2 µM (active); in experiment [10], 11.2 µM (active); in experiment [11] it was 10 µM (active); in [12], 7.94 µM (active). The Potency is 11.2 µM (active) in experiment [14]; 9.53 µM (active) in experiment [16]; 15.1 µM (active) in experiment [17]; 10 µM (active) in [18]; 13.5 µM (active) in [19]. Also, the Potency entry in experiment [13] was “inactive”.

With `NCCO/C=C/[C@H](N)C(=O)O`, the Potency result in experiment [1], in experiment [2], in experiment [4], in experiment [20], in [5] and in experiment [6] was “inactive” in each case. Also, the Potency entry in [7], in [8], in [9], in experiment [10], in [11] and in experiment [12] was “inactive” each time. Further, the Potency result in experiment [13], in experiment [14], in experiment [16], in experiment [17], in experiment [18] and in [19] was “inactive” throughout.

Consider `CC(C)=CCC/C(C)=C/C=C/C(C)=C/C=C/C(C)=C/C=C/C=C(C)/C=C/C=C(C)/C=C/C=C(\C)CCC=C(C)C`, for which the Potency entry in [1], in experiment [2], in experiment [4], in experiment [20], in experiment [5] and in [7] was “inactive” in each case. The Potency entry in [8], in [9], in experiment [10], in experiment [11], in experiment [12] and in experiment [13] was “inactive” each time. Moreover, the Potency result in [14], in experiment [16], in experiment [17], in [18] and in [19] was “inactive” each time.

For the compound `CC(=O)[C@H]1CC[C@H]2[C@@H]3C=CC4=CC(=O)CC[C@@]4(C)[C@H]3CC[C@]12C`, the Potency result in experiment [1], in [2], in experiment [4], in experiment [20], in [5] and in experiment [6] was “inactive” throughout. For the same compound, the Potency result in experiment [7], in experiment [8], in experiment [9], in experiment [10], in [11] and in experiment [12] was “inactive” each time. Besides, the Potency result in experiment [13], in experiment [14], in experiment [15], in experiment [16], in experiment [17] and in [18] was “inactive” throughout. Also, in [19], the Potency entry was “inactive”.

As to `CC(C)CCC[C@@H](C)[C@H]1CC[C@H]2[C@@H]3CC[C@@H]4C[C@H](O)CC[C@]4(C)[C@H]3CC[C@]12C`, the Potency entry in experiment [1], in experiment [2], in [4], in experiment [20], in [5] and in experiment [6] was “inactive” each time. Also, the Potency entry in experiment [7], in experiment [8], in experiment [9], in [10], in experiment [11] and in experiment [12] was “inactive” each time. The Potency result in experiment [13], in experiment [14], in experiment [15], in experiment [16], in experiment [17] and in experiment [18] was “inactive” in each case. For the same compound, the Potency entry in experiment [19] is “inactive”.

For `O=C(O)/C=C/c1ccccc1`, the Potency entry in experiment [1], in experiment [2], in experiment [4], in [20], in experiment [5] and in experiment [6] was “inactive” throughout. The Potency entry in [7], in experiment [8], in [9], in experiment [10], in experiment [11] and in [12] was “inactive” throughout. Moreover, the Potency result in experiment [13], in [14], in experiment [15], in experiment [16], in experiment [17] and in [18] was “inactive” each time. The Potency entry in experiment [19] is “inactive”.
